Screening data as filed in PubChem BioAssay.
Most compounds without a hit are left out; they make up all but 0.92% or so of the library.
RPL19A-GFP yeast – RPL19A-GFP expression modulators in yeast, primary screen, cell-based, S. cerevisiae, multiplex flow cytometry, MLPCN. AID 2025, 2009. percent response vs DMSO, % at 10 µM. 330,000 tested, 0.3% active. S. cerevisiae RPL19A-GFP strain, 3 h; active compounds read low;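 active = percent response vs DMSO below 50%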;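 note: median channel GFP fluorescence of the barcoded RPL19A-GFP strain; lower means less RPL19A-GFP as with rapamycin TOR inhibition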
CIT2-GFP yeast – modulators of CIT2-GFP expression in yeast, primary screen, S. cerevisiae, GFP fusion, multiplex flow cytometry, MLPCN library; GFP response vs DMSO, % at 10 µM; 320,000 tested, 0.065% active; S. cerevisiae CIT2-GFP strain, 3 h; 100 means same as DMSO wells;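 active = GFP response relative to DMSO above a set limit, near the screen mean plus 3 SD, cut at about 150% in these data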;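 note: ratio of well median GFP fluorescence to mean of DMSO wells on the plate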
LAP4-GFP MLPCN – modulators of LAP4-GFP expression in yeast, primary screen, S. cerevisiae, multiplex flow cytometry, MLPCN library. 3 h; median GFP as percent of DMSO wells. GFP response vs DMSO, % at 10 µM. 320,000 tested, 0.34% active. AID 2023, 2009;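 active = GFP response vs DMSO above a set limit, about the screen mean plus 3 SD, cut at about 150% in these data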
MEP2-GFP yeast – modulators of MEP2-GFP levels in yeast, primary screen, S. cerevisiae, multiplex flow cytometry, MLPCN library. S. cerevisiae MEP2-GFP strain, 3 h; 100% = DMSO control level. GFP response vs DMSO, % at 10 µM. 330,000 tested, 0.51% active;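 active = GFP response versus DMSO above a set limit, roughly screen mean plus 3 SD, cut at about 180% in these data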;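 note: median GFP fluorescence of the barcode-gated MEP2-GFP cells per well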
AGP1 TOR yeast – modulators of AGP1-GFP expression in yeast TOR pathway, primary screen, cell-based, multiplex flow cytometry, S. cerevisiae, MLPCN library; 3 h; GFP as percent of DMSO wells; GFP response vs DMSO, % at 10 µM; 320,000 tested, 0.02% active;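 active = GFP response relative to DMSO above a set limit, near screen average plus 3 SD, cut at about 150% in these data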;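 note: median GFP channel fluorescence of the gated AGP1 strain per well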
LAP4-GFP pick2 – LAP4-GFP expression modulators in yeast, confirmation, cell-based, second cherry pick, flow cytometry; shares compounds with LAP4-GFP MLPCN; GFP response vs DMSO, % at 10 µM; AID 2621, 2010; S. cerevisiae LAP4-GFP strain, 3 h; 590 tested, 20% active;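 active = GFP signal as percent of the solvent control above about 150%, meaning raised reporter expression, limit read from the data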
MEP2-GFP pick2 – modulators of MEP2-GFP levels in yeast, confirmation, S. cerevisiae, flow cytometry GFP, second cherry picks; shares compounds with LAP4-GFP MLPCN; S. cerevisiae MEP2-GFP strain, 3 h; GFP response vs DMSO, % at 10 µM; 590 tested, 10% active;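 active = GFP signal above 150% of the solvent control wells, that is a rise of more than half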;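 note: median channel GFP fluorescence of all gated yeast cells per well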
RPL19A GFP CP2 – RPL19A-GFP modulators in TOR pathway yeast, confirmation, cell-based, S. cerevisiae, flow cytometry, second cherry pick; AID 2623, 2010; shares compounds with LAP4-GFP MLPCN; S. cerevisiae RPL19A-GFP strain, 3 h; active compounds read low; 100% means same as DMSO wells; 590 tested, 3% active; GFP response vs DMSO, % at 10 µM;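 active = under 65% GFP response relative to DMSO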;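 note: median GFP channel fluorescence per well over the all cells gate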
CIT2-GFP pick2 – modulators of CIT2-GFP expression in yeast, confirmation, flow cytometry, second cherry pick, single plex; shares compounds with LAP4-GFP MLPCN; S. cerevisiae CIT2-GFP strain, 3 h; DMSO control wells read 100%; GFP response vs DMSO, % at 10 µM; 590 tested, 8% active; AID 2624, 2010;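 active = GFP response vs DMSO above about 150%, limit read from the data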;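 note: median green fluorescence per well over all gated yeast cells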
AGP1-GFP pick2 – AGP1-GFP expression modulators, hit retest, confirmation, cell-based, flow cytometry, S. cerevisiae, cherry pick set 2; shares compounds with LAP4-GFP MLPCN; S. cerevisiae AGP1-GFP strain, 3 h; percent response vs DMSO, % at 10 µM; 590 tested, under 10 active; AID 2643, 2010;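 active = over 150 percent of DMSO response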;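 note: median GFP channel fluorescence over all cells without mother daughter split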
Yeast autofluor – compound autofluorescence in yeast s288c, dose response, artefact control for yeast TOR pathway GFP screen, s288c strain. fluorescence change (kMESF span) at 33 µM. 610 tested, under 10 active. shares compounds with LAP4-GFP MLPCN. S. cerevisiae s288c, 520 nm autofluorescence, flow cytometry, 3 h; active compounds read high; zero means same as solvent-only cells. AID 2757, 2010;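 active = fluorescence span over the dose series, or activity score, above about 33, limit read from the data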
Yeast autofl DR – autofluorescence of compounds in yeast s288c, dose response, artefact control for yeast TOR pathway GFP screen, primary hits, KU SAR, s288c parental; shares compounds with LAP4-GFP MLPCN; S. cerevisiae s288c parental, compound autofluorescence, flow cytometry, 3 h; fluorescence change (span) at 33 µM; 110 tested, under 10 active;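 active = fluorescence change span, or the activity score built from it, above 25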
TORC1 bypass gr – wild-type yeast growth inhibition sparing TORC1 bypass cells, mechanism study for yeast TOR pathway GFP screen, BY4741 wild type, TORC1 bypass strain; growth rating (0-3) at 30 µM; 120 tested, under 10 active; shares compounds with LAP4-GFP MLPCN; S. cerevisiae BY4741 spot growth rating, 48-72 h; active compounds read low;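 active = growth rating at most 1 for wild type yeast while the TORC1 bypass strain still grows fully, rated 3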
Of the large screens only hits and unclear results are named; the others gave an inactive call (follow-up assays come after a bar, where shown); [ ] = dose if it differs, or a comment.

CNc1nc(N)c([N+](=O)[O-])c(NCC2CCCO2)n1 (stereo unspecified)	none | Yeast autofl DR inactive | TORC1 bypass gr inactive
CC1=CCC2C(=O)N(c3ccc4ccccc4n3)C(=O)C2C1 (stereo unspecified)	none
Brc1ccc(-c2ccc(C3Nc4cccc5cccc(c45)N3)o2)cc1	LAP4-GFP MLPCN 155 | LAP4-GFP pick2 inactive | MEP2-GFP pick2 inactive | RPL19A GFP CP2 inactive | CIT2-GFP pick2 inactive | AGP1-GFP pick2 inactive
COc1cc(SC)ccc1C(=O)Nc1ccc2ncccc2c1	none
Oc1c(Br)cc(Br)cc1C=Nc1cccnc1	none | LAP4-GFP pick2 inactive | MEP2-GFP pick2 inactive | RPL19A GFP CP2 inactive | CIT2-GFP pick2 inactive | AGP1-GFP pick2 inactive
COc1c(O)cccc1[C@H](O)C1CCN(CCc2ccc(F)cc2)CC1	none
Oc1c(Br)cc(Br)cc1C=Nc1ccc2[nH]ncc2c1	LAP4-GFP MLPCN 184 | Yeast autofluor inactive
CCCCCCCCC/C(=N\O)c1ccccn1	LAP4-GFP MLPCN 228 | Yeast autofluor inactive
CC(CN1CCCCC1)OC(=O)/C=C/c1ccccc1 (stereo unspecified)	none
Cc1ccc(N(C(=O)CCC(=O)Nc2ccccn2)C(C(=O)NC(C)C)c2ccc(F)cc2)cc1 (stereo unspecified)	none
COc1cc(Oc2ccccc2)nc(N)n1	none
CCN(CC(=O)Nc1c(F)cccc1F)C(=O)c1cc2c(cc1Cl)N1CCCCCC1=NS2(=O)=O	none
COCCn1c(SCC(=O)N(C)c2ccccc2)nc2c([nH]c3ccccc32)c1=O	none
CCOc1ccccc1NC(=O)C(=O)CC(=O)c1ccc(OC)cc1	none
Cc1cc(S(=O)(=O)c2ccc([N+](=O)[O-])cn2)ccc1Br	none
